# A number with no mark means an inactive call. Records with an inconclusive call do not appear. Entries that show only a call come without a potency. The source made the active and inactive calls. Unless noted, calls come from the whole dose curve; as a rule, active = well fitted curve in the direction sought with a large enough effect in the repeat runs; inconclusive = weak or mixed curves; inactive = no such curve, though single readings can be large; an effect the other way counts as inactive or inconclusive.
# Columns and labels:
# [1] = qHTS assay to identify small molecule antagonists of the sonic hedgehog signaling (Shh) pathway (AID 1259369; calls by dose curve; note: nearly all actives have a fitted effect of over 45% in size)
# In short: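 Read-out is luminescence from a firefly luciferase gene controlled by the Gli1 response element, in 3T3Gli1-Luc cells pre-incubated 4hr then exposed to compounds and conditioned medium for 24hr.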
# [2] = target: Estrogen receptor beta (Homo sapiens) (UniProt Q92731); assay: qHTS assay to identify small molecule agonists of the estrogen receptor beta (ER-beta) signaling pathway (AID 1259377; active = well fitted activation curve with a large enough effect in the signal ratio in the repeat runs, not every such curve was filed as active; the % refers to the signal ratio)
# Chain of Estrogen receptor beta (Homo sapiens) (Q92731 whole entry, looked up): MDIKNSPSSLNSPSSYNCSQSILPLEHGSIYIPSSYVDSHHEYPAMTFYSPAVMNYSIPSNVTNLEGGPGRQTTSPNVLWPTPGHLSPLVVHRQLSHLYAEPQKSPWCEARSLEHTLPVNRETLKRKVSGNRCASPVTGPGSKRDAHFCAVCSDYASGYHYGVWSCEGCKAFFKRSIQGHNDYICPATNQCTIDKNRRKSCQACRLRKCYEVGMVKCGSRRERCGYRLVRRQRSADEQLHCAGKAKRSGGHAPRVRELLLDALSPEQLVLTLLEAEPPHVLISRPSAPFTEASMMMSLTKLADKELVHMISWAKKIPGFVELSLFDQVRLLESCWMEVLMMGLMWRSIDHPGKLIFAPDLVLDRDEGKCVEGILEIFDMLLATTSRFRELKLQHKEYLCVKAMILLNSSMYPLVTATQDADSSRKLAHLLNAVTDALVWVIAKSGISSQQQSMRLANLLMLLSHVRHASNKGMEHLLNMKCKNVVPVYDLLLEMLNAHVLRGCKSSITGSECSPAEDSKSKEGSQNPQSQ
# In short: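 Ratiometric beta-lactamase FRET read-out came after 2 h substrate loading at room temperature. It followed 16 h compound treatment at 37C of GripTite HEK293T cells carrying a UAS-bla reporter, plated in 2% charcoal-stripped FBS medium.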
# [3] = target: Estrogen receptor beta (Homo sapiens) (UniProt Q92731); assay: qHTS assay to identify small molecule antagonists of the estrogen receptor beta (ER-beta) signaling pathway (AID 1259378; active = well fitted inhibition curve with a large enough effect in the signal ratio in the repeat runs, not every such curve was filed as active; the % refers to the signal ratio)
# In short: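 ER-beta-UAS-bla HEK293T (GripTite) cells in 2% charcoal-stripped FBS medium were preincubated 6 hr at 37C, dosed with compound, then stimulated with 1 nM E2 (final) for 16 hr; beta-lactamase reporter read by B/G FRET fluorescence after 2 hr substrate loading.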
# [4] = qHTS assay to identify small molecule agonists of the androgen receptor (AR) signaling pathway in the presence of an antagonist - cell viability counter screen (AID 1259379); note: nearly all actives have a fitted effect of over 25% in size; note: potency is the fitted concentration of half-maximal effect
# In short: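 Each compound was tested at 15 concentrations on MDA-kb2 cells in the presence of 3.0uM nilutamide. Viability was measured by CellTiter-Fluor fluorescence after a 16 hr incubation at 37C in a CO2-free atmosphere.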
# [5] = qHTS assay to identify small molecule agonists of the estrogen receptor beta (ER-beta) signaling pathway - cell viability counter screen (AID 1259380); note: nearly all actives have a fitted effect of over 30% in size
# In short: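 Compounds dissolved in DMSO were pin-transferred onto ER-beta-UAS-bla HEK293T cells that had settled 6 hr, and exposure ran 16 hr at 37C. Following the reporter read, CellTiter-Glo luminescence after 30 min at room temperature indicated cytotoxicity.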
# [6] = qHTS assay to identify small molecule antagonists of the estrogen receptor beta (ER-beta) signaling pathway - cell viability counter screen (AID 1259382); note: series mostly up to about 92 µM; nearly all actives have a fitted effect of over 55% in size
# In short: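 CellTiter-Glo ATP luminescence measured after the LiveBLAzer read in the same wells; ER-beta-UAS-bla HEK293T cells, 16 hr compound treatment with 1nM 17-beta-estradiol agonist at 37C, 5% CO2.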
# [7] = target: Estrogen receptor (Homo sapiens) (UniProt P03372); assay: qHTS assay to identify small molecule agonists of the estrogen receptor alpha (ER-alpha) signaling pathway in the presence of an antagonist (AID 1259383; calls by dose curve; note: top concentration of the series differs between compounds; nearly all actives have a fitted effect of over 15% in size)
# Chain of Estrogen receptor (Homo sapiens) (P03372 whole entry, looked up): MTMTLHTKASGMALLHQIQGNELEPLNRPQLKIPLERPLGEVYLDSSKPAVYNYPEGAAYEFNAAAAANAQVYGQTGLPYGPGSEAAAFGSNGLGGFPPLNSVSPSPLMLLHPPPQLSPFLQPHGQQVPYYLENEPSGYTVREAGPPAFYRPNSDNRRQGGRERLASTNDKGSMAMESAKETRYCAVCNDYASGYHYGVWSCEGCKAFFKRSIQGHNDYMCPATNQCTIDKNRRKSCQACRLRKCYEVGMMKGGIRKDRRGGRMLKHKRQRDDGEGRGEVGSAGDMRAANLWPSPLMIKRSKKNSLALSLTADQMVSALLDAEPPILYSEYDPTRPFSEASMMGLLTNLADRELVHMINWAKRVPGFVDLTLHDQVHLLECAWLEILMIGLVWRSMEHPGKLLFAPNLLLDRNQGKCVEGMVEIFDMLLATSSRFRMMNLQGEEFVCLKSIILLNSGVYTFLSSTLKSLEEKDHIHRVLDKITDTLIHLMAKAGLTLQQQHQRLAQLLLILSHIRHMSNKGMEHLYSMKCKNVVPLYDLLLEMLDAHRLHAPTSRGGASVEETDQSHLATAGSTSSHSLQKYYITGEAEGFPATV
# In short: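 Luminescent ERE-luciferase reporter, VM7Luc4E2 cells (endogenous ER-alpha); 10.0nM ICI-182,780 final; 15-point compound titration; 22hr at 37C; ONE-Glo, 30min RT.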
# [8] = qHTS assay to identify small molecule agonists or antagonists of the thyroid stimulating hormone receptor (TSHR) signaling pathway - wild type cell line counter screen (AID 1259384; calls by dose curve)
# In short: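 Wild-type HEK293 cells were plated 18 h at 37 C/5% CO2, pin-dosed with compound plus Ro20-1724 medium, held 30 min at room temperature, then given cAMP-d2 and anti-cAMP-cryptate; fluorescence was read after 1 h. Fifteen concentrations, triplicate.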
# [9] = target: Thyrotropin receptor (Homo sapiens) (UniProt P16473); assay: qHTS assay to identify small molecule antagonists of the thyroid stimulating hormone receptor (TSHR) signaling pathway (AID 1259385; calls by dose curve; note: nearly all actives have a fitted effect of over 20% in size)
# Chain of Thyrotropin receptor (Homo sapiens) (P16473 whole entry, looked up): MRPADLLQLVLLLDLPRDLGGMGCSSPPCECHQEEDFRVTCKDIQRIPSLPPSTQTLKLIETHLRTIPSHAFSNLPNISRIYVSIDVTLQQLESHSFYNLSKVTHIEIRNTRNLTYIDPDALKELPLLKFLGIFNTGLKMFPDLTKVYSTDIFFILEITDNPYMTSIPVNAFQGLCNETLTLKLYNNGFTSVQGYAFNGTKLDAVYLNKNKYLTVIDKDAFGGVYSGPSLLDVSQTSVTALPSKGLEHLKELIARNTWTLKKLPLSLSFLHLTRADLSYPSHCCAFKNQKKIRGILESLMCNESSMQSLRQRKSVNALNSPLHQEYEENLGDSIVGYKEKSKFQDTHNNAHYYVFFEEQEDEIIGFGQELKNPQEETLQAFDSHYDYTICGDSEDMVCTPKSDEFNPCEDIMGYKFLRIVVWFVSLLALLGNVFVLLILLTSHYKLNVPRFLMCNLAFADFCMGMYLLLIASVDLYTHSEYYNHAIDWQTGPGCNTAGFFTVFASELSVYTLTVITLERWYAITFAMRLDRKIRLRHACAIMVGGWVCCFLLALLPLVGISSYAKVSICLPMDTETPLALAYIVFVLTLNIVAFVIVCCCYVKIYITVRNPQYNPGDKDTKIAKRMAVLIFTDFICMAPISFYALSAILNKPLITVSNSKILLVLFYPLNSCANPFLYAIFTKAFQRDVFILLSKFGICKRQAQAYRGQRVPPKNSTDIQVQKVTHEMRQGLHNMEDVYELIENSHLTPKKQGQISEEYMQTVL
# In short: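 TSHR-HEK293 cells were plated and held 18 h at 37C/5% CO2, then given compound plus Ro20-1724 and stimulated with TSH at 1.5 ng/mL final. After 30 min at room temperature, cAMP was detected with cAMP-d2/anti-cAMP-cryptate (1 h) by fluorescence.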
# [10] = qHTS assay to identify small molecule agonists of the estrogen receptor alpha (ER-alpha) signaling pathway in the presence of an antagonist - cell viability counter screen (AID 1259386);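 note: cells exposed to compounds for 22 h at 37 °C before the viability read; nearly all actives have a fitted effect of over 30% in size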; note: potency is the fitted concentration of half-maximal effect
# In short: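 Using estrogen-depleted VM7Luc4E2 cells, the 15-concentration compound series was applied together with 10.0nM ICI-182,780 and incubated 22hr at 37C/5% CO2. Cell viability was then scored by CellTiter-Fluor.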
# [11] = target: Progesterone receptor (Homo sapiens) (UniProt P06401); assay: qHTS assay to identify small molecule agonists of the progesterone receptor (PR) signaling pathway (AID 1346784; calls by dose curve; note: nearly all actives have a fitted effect of over 30% in size)
# Chain of Progesterone receptor (Homo sapiens) (P06401 whole entry, looked up): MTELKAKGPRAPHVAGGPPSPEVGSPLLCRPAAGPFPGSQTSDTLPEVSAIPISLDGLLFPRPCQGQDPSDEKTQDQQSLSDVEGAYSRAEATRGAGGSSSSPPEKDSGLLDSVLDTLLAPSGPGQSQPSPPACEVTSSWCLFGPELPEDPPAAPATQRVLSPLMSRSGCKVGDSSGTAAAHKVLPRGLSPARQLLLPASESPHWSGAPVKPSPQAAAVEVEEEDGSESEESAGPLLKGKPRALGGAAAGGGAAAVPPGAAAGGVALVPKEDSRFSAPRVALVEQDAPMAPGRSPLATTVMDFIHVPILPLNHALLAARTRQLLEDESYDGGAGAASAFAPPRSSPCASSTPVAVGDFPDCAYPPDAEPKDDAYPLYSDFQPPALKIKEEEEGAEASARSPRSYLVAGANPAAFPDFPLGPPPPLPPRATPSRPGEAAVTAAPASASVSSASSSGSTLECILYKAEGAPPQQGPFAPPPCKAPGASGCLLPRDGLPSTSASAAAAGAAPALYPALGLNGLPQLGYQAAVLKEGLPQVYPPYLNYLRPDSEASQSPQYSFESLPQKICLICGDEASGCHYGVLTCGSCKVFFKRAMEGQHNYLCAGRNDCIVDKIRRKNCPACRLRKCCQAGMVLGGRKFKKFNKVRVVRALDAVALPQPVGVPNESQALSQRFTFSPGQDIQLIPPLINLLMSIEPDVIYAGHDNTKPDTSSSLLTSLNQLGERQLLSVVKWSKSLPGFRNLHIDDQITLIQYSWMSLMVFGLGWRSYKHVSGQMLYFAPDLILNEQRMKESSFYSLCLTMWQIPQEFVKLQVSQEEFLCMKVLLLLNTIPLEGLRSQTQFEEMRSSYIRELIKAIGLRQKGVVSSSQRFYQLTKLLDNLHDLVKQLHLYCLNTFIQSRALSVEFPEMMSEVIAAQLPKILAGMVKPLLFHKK
# In short: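 Agonist qHTS: compounds pinned onto 3,000 PR-UAS-bla HEK 293T cells per well in charcoal-stripped serum medium, 16hr at 37C, then beta-lactamase activity measured by LiveBLAzer FRET fluorescence after 2 hours at room temperature.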
# [12] = target: Progesterone receptor (Homo sapiens) (UniProt P06401); assay: qHTS assay to identify small molecule antagonists of the progesterone receptor (PR) signaling pathway (AID 1346795; active = well fitted inhibition curve with a large enough effect in the signal ratio in the repeat runs, not every such curve was filed as active; the % refers to the signal ratio)
# In short: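 Antagonist mode with agonist R5020 at 1 nM final and 16 hr incubation at 37C. Reporter was beta-lactamase driven by UAS in HEK293T (PR-UAS-bla), 2% charcoal-stripped serum; signal from LiveBLAzer FRET substrate, 2 hr at room temperature.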
# [13] = qHTS assay to identify small molecule antagonists of the progesterone receptor (PR) signaling pathway - cell viability counter screen (AID 1346798); note: series mostly up to about 92 µM; nearly all actives have a fitted effect of over 50% in size
# In short: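 Cytotoxicity read as CellTiter-Glo luminescence (30 min, room temperature) in the same wells as the beta-lactamase readout. HEK293T PR-UAS-bla cells in charcoal-stripped 2% FBS received compound and R5020, then 16 h at 37C, 5% CO2.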
# [14] = qHTS assay to identify small molecule agonists of the progesterone receptor (PR) signaling pathway - cell viability counter screen (AID 1346799; calls by dose curve; note: nearly all actives have a fitted effect of over 45% in size)
# In short: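 Cytotoxicity measured by CellTiter-Glo luminescence (30 min, RT) in the same wells as the PR beta-lactamase agonist read. Those HEK293T cells had 16 h compound treatment at 37 C in 2% charcoal-stripped FBS medium.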
# [15] = qHTS assay to identify small molecule antagonists of the TGF-beta/Smad signaling pathway - cell viability counter screen (AID 1346824); note: nearly all actives have a fitted effect of over 50% in size; note: potency is the fitted concentration of half-maximal effect
# In short: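 SBE-bla HEK 293T cells were plated overnight at 37 C, then given compounds in DMSO plus TGF-beta1 (added as 0.25 ng/mL solution) for 5 hr. After the bla read, CellTiter-Glo was added to the same wells and luminescence read after 30 min at room temperature.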
# [16] = qHTS assay to identify small molecule agonists of the TGF-beta/Smad signaling pathway - cell viability counter screen (AID 1346829); note: nearly all actives have a fitted effect of over 45% in size; note: potency is the fitted concentration of half-maximal effect
# In short: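 Here the cytotoxicity of library compounds is measured in SBE-bla HEK 293T cells treated for 5 hr, using CellTiter-Glo added to wells already read for the beta-lactamase reporter.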
# [17] = qHTS assay to identify small molecule agonists of the TGF-beta/Smad signaling pathway (AID 1346859; active = well fitted activation curve with a large enough effect in the signal ratio in the repeat runs, not every such curve was filed as active; the % refers to the signal ratio; note: series mostly up to about 77 µM)
# In short: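 Fluorescence (ex 405 nm; em 460 and 530 nm) was read 2 h after LiveBLAzer FRET substrate at RT. The preceding compound treatment of overnight-plated SBE-bla HEK293T cells lasted 5 h at 37 C.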
# [18] = target: Thyrotropin-releasing hormone receptor (Homo sapiens) (UniProt P34981); assay: qHTS assay to identify small molecule antagonists of the thyrotropin-releasing hormone receptor (TRHR) signaling pathway (AID 1346877; active = well fitted inhibition curve with a large enough effect in the repeat runs, not every such curve was filed as active; note: series mostly up to about 51 µM)
# Chain of Thyrotropin-releasing hormone receptor (Homo sapiens) (P34981 whole entry, looked up): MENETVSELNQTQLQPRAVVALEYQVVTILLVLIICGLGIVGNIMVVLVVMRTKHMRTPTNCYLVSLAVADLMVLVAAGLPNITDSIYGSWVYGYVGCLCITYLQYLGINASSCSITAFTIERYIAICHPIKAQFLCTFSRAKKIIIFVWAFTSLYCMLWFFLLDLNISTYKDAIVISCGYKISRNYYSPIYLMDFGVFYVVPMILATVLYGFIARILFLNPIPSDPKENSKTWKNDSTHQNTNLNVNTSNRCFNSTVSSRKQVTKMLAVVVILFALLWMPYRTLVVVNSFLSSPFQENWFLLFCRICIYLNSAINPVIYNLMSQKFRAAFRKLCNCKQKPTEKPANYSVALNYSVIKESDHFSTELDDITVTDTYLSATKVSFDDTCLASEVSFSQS
# In short: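 Calcium signal in dye-loaded TRHR/HEK293 cells; compounds added 5 min before TRH (1 nM final); fluorescence monitored 3 min at 1 s steps.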
# [19] = target: Thyrotropin-releasing hormone receptor (Homo sapiens) (UniProt P34981); assay: qHTS assay to identify small molecule agonists of the thyrotropin-releasing hormone receptor (TRHR) signaling pathway (AID 1346891; calls by dose curve; note: series mostly up to about 58 µM)
# In short: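 Agonist-mode intracellular calcium readout: kinetic fluorescence over 3 min at 1 s intervals after compound addition to TRHR-HEK293 cells (18 h seeded, 2 h dye-loaded at 37 C). Fifteen concentrations, triplicates.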
SMILES,Potency [1],Potency [2],Potency [3],Potency [4],Potency [5],Potency [6],Potency [7],outcome [8],Potency [9],Potency [10],Potency [11],Potency [12],Potency [13],Potency [14],Potency [15],Potency [16],outcome [17],Potency [18],Potency [19]
CCBr,inactive,inactive,inactive,inactive,inactive,inactive,inactive,inactive,inactive,inactive,inactive,inactive,inactive,inactive,inactive,inactive,inactive,inactive,inactive
ClCC(Br)CBr (stereo not given),inactive,inactive,inactive,inactive,inactive,inactive,inactive,inactive,inactive,inactive,inactive,inactive,inactive,inactive,inactive,inactive,inactive,,
O=[Se]=O,inactive,inactive,inactive,9.62 µM (active),inactive,inactive,inactive,inactive,inactive,21.5 µM (active),inactive,,inactive,inactive,9.7 µM (active),4.86 µM (active),,inactive,
O=C(O)COc1ccc(Cl)cc1,inactive,inactive,inactive,inactive,inactive,inactive,inactive,inactive,inactive,inactive,inactive,inactive,inactive,inactive,inactive,inactive,,inactive,inactive

# Reference: PubChem BioAssay (Tox21)
